From PubChem BioAssay AID1159580 (chemical genetic matrix, 2015)
Where “and” joins values, the source holds several entries; their conditions need not be identical. Identical values can stand only once. In all, about 5,500 compounds went through this assay and about 2,000 (36%) were called active. Inconclusive results (about 18%) are left out. Rule as the data show it: active = normalized growth mostly below about 0.91 (no sharp cut-off); inconclusive = no clear call, values can overlap the other calls; inactive = mostly above about 0.92. The list shows a part of the results.

Assay: chemical genetic growth profiling, strain panel (AID 1159580);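 also: tested at 20 µM; growth read once vehicle control cultures reached saturation at 30 °C; 1 = growth at the plate median or of vehicle wells; lower values mean less growth of the strain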
Settings: S. cerevisiae deletion strains, growth OD

Measured: normalized growth

CC(CCc1ccccc1)NC(C)C(O)c1ccc(O)cc1 (stereo not given)
inactive: locus YAL021C, strain ccr4, hits give low values 0.992 | locus YAL026C, strain drs2, hits give low values 0.995 | locus YAL030W, strain snc1, hits give low values 0.999 | locus YAL040C, strain CLN3, hits give low values 1.01 | locus YBL061C, strain skt5, hits give low values 0.997 | locus YBR009C, strain hhf1, hits give low values 1 | locus YBR021W, strain FUR4, hits give low values 0.997 | locus YBR023C, strain chs3, hits give low values 1.01 | locus YBR171W, strain sec66, hits give low values 1.01 | locus YBR229C, strain ROT2, hits give low values 0.955 | locus YBR231C, strain swc5, hits give low values 1 | locus YBR279W, strain paf1, hits give low values 0.995 | locus YCL011C, strain gbp2, hits give low values 1.01 | locus YCL016C, strain dcc1, hits give low values 1.01 | locus YCL029C, strain bik1, hits give low values 0.981 | locus YCL061C, strain MRC1 (second series), hits give low values 1 | locus YCL061C, strain MRC1, hits give low values 0.998 | locus YCL069W, strain vba3, hits give low values 0.998 | locus YCR088W, strain abp1, hits give low values 1.01 | locus YDL005C, strain med2, hits give low values 0.999 | locus YDL035C, strain GPR1, hits give low values 0.977 | locus YDL040C, strain nat1, hits give low values 1 | locus YDL074C, strain BRE1, hits give low values 0.953 | locus YDL101C, strain DUN1, hits give low values 0.978 | locus YDL134C, strain PPH21, hits give low values 1 | locus YDL185W, strain tfp1, hits give low values 0.984 | locus YDL192W, strain arf1, hits give low values 0.992 | locus YDR001C, strain nth1, hits give low values 0.999 | locus YDR069C, strain doa4, hits give low values 0.977 | locus YDR101C, strain arx1, hits give low values 0.998 | locus YDR137W, strain rgp1, hits give low values 0.989 | locus YDR150W, strain NUM1, hits give low values 0.984 | locus YDR159W, strain sac3, hits give low values 0.99 | locus YDR162C, strain NBP2, hits give low values 0.991 | locus YDR195W, strain ref2 1 | locus YDR297W, strain sur2, hits give low values 0.993 | locus YDR318W, strain mcm21, hits give low values 1 | locus YDR334W, strain swr1, hits give low values 1.01 | locus YDR335W, strain msn5, hits give low values 0.995 | locus YDR363W, strain ESC2, hits give low values 0.998 | locus YDR388W, hits give low values 0.993 | locus YDR392W, strain spt3, hits give low values 0.963 | locus YDR502C, strain sam2, hits give low values 1 | locus YEL003W, strain gim4, hits give low values 0.979 | locus YEL037C, strain rad23, hits give low values 1 | locus YEL061C, strain CIN8 (second series), hits give low values 1 | locus YEL061C, strain CIN8, hits give low values 0.987 | locus YER002W, strain NOP16, hits give low values 1 | locus YER015W, strain faa2, hits give low values 0.998 | locus YER016W, strain bim1, hits give low values 0.999 | locus YER110C, hits give low values 0.962 | locus YER111C, strain swi4, hits give low values 0.999 | locus YER155C, strain BEM2 (second series), hits give low values 1 | locus YER155C, strain BEM2, hits give low values 0.993 | locus YER167W, strain BCK2, hits give low values 0.99 | locus YFR010W, strain ubp6, hits give low values 1 | locus YGL078C, strain dbp3, hits give low values 0.993 | locus YGL086W, strain mad1, hits give low values 0.975 | locus YGL167C, strain pmr1, hits give low values 1 | locus YGL173C, strain kem1, hits give low values 1.01 | locus YGL227W, strain vid30, hits give low values 1 | locus YGL240W, strain doc1, hits give low values 0.993 | locus YGL248W, strain PDE1, hits give low values 0.97 | locus YGL253W, strain hxk2, hits give low values 0.997 | locus YGR078C, strain PAC10, hits give low values 0.981 | locus YGR135W, strain pre9, hits give low values 0.989 | locus YGR229C, strain SMI1, hits give low values 0.989 | locus YGR252W, strain gcn5, hits give low values 0.974 | locus YHR013C, strain ard1, hits give low values 0.991 | locus YHR027C, strain rpn1, hits give low values 1.02 | locus YHR030C, strain SLT2, hits give low values 0.995 and 0.972 | locus YHR079C, strain IRE1 (second series), hits give low values 1 | locus YHR079C, strain IRE1, hits give low values 0.959 | locus YHR094C, strain hxt1, hits give low values 1 | locus YHR129C, strain ARP1, hits give low values 0.987 | locus YHR142W, strain chs7, hits give low values 1.01 | locus YHR200W, strain rpn10, hits give low values 0.997 | locus YIL066C, strain RNR3, hits give low values 0.988 | locus YIL073C, strain SPO22, hits give low values 0.979 | locus YIL125W, strain kgd1, hits give low values 0.989 | locus YIR030C, strain dcg1, hits give low values 0.983 | locus YJL092W, strain hpr5, hits give low values 1.01 | locus YJL095W, strain BCK1 (second series), hits give low values 1.02 | locus YJL095W, strain BCK1, hits give low values 0.981 and 0.985 | locus YJL115W, strain asf1, hits give low values 1.01 | locus YJL129C, strain trk1, hits give low values 0.98 | locus YJL134W, strain LCB3, hits give low values 0.993 | locus YJL154C, strain vps35, hits give low values 0.996 | locus YJL164C, strain tpk1, hits give low values 0.992 | locus YJL166W, strain qcr8, hits give low values 1 | locus YJL168C, strain set2, hits give low values 0.991 | locus YJL187C, strain SWE1 (second series), hits give low values 0.982 | locus YJL187C, strain SWE1, hits give low values 1 | locus YJR043C, strain POL32, hits give low values 1 | locus YJR066W, strain TOR1, hits give low values 0.925
